# Article PMC7862700, “An all-to-all approach to the identification of sequence-specific readers for epigenetic DNA modifications on cytosine”
# How the values were obtained:
# Test in all cases: DAPPL (digital affinity profiling via proximity ligation, sequencing); 10 mM Tris-HCl pH 7.5, 50 mM NaCl, 1 mM DTT, 4% glycerol, room temperature, 30 min; GST-TFs on glutathione beads, 16-mer random dsDNA library, 0.1% formaldehyde crosslink after washing; high values mean tight binding
# Conditions in all cases: protein: recombinant; tags: N-terminal GST; dsDNA, one strand shown
# FLI1 = target: T1, FLI1 (Homo sapiens, UniProt Q01543 1-452)
# T1 sequence: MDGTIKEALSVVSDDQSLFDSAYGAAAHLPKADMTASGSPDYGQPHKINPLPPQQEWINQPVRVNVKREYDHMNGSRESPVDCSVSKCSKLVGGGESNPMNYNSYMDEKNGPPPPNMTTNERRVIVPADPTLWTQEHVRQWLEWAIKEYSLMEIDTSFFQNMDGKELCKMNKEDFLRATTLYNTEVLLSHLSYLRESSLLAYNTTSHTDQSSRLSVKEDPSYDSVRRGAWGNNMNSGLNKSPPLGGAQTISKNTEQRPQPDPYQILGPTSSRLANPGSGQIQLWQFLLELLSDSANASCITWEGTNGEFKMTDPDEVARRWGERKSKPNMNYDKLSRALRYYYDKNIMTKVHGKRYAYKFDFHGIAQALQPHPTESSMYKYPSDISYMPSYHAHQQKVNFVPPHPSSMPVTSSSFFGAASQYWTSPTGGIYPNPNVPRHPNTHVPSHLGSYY
# Outline: (§1)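 Yeast served to express human transcription factors as GST fusions, which were then captured on glutathione beads and labelled with DNA barcodes. Pooled with a tag-only sample, they were incubated with 200 nmole of a 16-mer random double-stranded DNA library for 30 min at room temperature in Tris/NaCl/DTT/glycerol buffer, washed, crosslinked with 0.1% formaldehyde, ligated by proximity, amplified by PCR and sequenced. Dividing each hexamer's read frequency for a factor by its frequency for the tag-only sample gives the binding signal.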
# ELK1 = target: T2, ELK1 (Homo sapiens, UniProt P19419 1-428)
# T2 sequence: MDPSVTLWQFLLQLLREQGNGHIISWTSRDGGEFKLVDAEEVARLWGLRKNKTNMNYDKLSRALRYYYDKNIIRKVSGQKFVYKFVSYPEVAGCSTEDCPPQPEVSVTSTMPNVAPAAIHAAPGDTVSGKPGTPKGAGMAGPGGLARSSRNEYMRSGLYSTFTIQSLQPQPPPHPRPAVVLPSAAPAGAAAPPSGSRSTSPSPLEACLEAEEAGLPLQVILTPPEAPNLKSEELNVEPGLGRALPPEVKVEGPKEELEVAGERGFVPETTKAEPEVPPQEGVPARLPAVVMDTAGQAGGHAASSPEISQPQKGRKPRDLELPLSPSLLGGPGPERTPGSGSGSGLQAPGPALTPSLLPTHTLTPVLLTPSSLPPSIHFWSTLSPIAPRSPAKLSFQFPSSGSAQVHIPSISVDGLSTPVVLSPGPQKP
# Outline: as §1
# GABPA = target: T3, GABPA (Homo sapiens, UniProt Q06546 1-454)
# T3 sequence: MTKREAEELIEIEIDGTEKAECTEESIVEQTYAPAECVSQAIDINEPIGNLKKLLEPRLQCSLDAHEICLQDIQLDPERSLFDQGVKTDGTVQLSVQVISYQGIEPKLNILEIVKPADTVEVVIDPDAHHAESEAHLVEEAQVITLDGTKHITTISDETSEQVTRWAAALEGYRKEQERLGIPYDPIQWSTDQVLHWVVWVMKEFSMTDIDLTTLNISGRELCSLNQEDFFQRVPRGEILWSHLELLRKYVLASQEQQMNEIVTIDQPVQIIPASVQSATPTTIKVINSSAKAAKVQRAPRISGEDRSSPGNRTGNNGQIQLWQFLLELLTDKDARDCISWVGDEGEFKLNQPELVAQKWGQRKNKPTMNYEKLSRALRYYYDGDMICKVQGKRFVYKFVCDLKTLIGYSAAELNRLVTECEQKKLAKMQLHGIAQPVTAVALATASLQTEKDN
# Outline: as §1
# ERG = target: T4, ERG (Homo sapiens, UniProt P11308 1-479)
# T4 sequence: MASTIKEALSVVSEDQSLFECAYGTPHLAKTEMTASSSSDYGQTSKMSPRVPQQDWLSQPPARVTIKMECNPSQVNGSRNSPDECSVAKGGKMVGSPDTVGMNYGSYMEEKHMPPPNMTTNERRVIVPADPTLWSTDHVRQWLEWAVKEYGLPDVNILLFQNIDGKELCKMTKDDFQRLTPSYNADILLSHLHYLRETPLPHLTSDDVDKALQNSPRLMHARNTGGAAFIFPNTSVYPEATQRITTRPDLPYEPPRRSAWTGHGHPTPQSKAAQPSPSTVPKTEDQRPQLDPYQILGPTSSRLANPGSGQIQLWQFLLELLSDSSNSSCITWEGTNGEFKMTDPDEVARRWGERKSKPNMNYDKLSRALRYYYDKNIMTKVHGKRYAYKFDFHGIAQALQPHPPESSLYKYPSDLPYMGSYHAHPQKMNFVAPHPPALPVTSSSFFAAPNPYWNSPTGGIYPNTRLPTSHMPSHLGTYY
# Outline: as §1
# ELF1 = ELF1 (Homo sapiens, UniProt P32519 1-619)
# Sequence of ELF1 (P32519 whole entry): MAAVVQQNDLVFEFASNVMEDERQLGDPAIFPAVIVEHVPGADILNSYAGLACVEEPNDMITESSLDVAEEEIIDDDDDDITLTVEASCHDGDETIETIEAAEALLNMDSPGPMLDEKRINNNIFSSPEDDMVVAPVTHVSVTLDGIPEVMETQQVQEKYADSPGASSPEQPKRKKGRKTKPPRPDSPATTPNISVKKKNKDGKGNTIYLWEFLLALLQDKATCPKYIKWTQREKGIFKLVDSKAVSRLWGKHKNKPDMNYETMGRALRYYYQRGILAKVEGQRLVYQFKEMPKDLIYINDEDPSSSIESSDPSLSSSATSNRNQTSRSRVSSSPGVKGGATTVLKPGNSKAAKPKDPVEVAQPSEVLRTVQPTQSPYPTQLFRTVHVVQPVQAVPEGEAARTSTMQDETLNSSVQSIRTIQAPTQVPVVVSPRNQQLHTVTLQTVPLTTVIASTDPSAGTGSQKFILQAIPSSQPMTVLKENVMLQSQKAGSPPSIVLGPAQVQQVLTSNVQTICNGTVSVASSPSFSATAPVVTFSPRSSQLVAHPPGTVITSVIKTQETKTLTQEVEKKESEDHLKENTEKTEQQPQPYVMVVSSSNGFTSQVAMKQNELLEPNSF
# Outline: as §1
# EHF = target: T5, EHF (Homo sapiens, UniProt Q9NZC4 1-300)
# T5 sequence: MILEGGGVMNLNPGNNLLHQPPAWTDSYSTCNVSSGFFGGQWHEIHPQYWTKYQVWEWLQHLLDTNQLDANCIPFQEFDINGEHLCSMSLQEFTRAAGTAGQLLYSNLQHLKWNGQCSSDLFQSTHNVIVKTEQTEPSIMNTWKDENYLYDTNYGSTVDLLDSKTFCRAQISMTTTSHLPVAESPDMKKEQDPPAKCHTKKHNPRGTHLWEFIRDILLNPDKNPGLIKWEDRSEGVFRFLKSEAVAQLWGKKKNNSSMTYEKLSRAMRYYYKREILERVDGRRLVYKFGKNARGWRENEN
# Outline: as §1
# SPI1 = SPI1 (Homo sapiens, UniProt P17947 1-270)
# Outline: as §1
# SPIB = SPIB (Homo sapiens, UniProt Q01892 1-262)
# Sequence of SPIB (Q01892 whole entry): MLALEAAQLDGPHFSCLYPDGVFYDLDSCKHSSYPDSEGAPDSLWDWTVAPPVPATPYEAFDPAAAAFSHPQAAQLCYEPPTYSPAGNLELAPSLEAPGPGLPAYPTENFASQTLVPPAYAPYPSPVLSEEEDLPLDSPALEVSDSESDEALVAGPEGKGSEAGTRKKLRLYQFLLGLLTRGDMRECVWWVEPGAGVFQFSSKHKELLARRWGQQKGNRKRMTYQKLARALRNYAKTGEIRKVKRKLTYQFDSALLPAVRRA
# Outline: as §1
# ELK3 = target: T6, ELK3 (Homo sapiens, UniProt P41970 1-407)
# T6 sequence: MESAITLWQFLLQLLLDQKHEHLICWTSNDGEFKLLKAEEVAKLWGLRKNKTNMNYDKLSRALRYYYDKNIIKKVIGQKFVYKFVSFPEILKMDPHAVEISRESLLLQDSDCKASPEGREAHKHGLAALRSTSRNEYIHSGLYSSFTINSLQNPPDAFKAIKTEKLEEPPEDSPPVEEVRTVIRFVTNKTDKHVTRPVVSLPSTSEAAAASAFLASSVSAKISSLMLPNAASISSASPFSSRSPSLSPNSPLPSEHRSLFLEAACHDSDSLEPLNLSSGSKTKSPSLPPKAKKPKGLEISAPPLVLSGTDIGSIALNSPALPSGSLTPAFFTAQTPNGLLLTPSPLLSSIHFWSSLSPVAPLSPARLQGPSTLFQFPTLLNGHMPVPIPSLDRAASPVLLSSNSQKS
# Outline: as §1
sequence,measurement,setting,value
ATTTTT,binding signal,FLI1,"1.14 fold enrichment (6-mer frequency, TF over GST control)"
same,binding signal,ELK1,"1.14 fold enrichment (6-mer frequency, TF over GST control)"
same,binding signal,GABPA,"1.13 fold enrichment (6-mer frequency, TF over GST control)"
same,binding signal,ERG,"1.1 fold enrichment (6-mer frequency, TF over GST control)"
same,binding signal,ELF1,"1.14 fold enrichment (6-mer frequency, TF over GST control)"
same,binding signal,EHF,"1.22 fold enrichment (6-mer frequency, TF over GST control)"
same,binding signal,SPI1,"1.18 fold enrichment (6-mer frequency, TF over GST control)"
same,binding signal,SPIB,"1.19 fold enrichment (6-mer frequency, TF over GST control)"
same,binding signal,ELK3,"1.12 fold enrichment (6-mer frequency, TF over GST control)"
